PubChem BioAssay AID598 (SRMLSC, 2007)
Out of some 85,000 compounds screened, about 5,100 (6%) were called active. Shown is part of a subset that was picked to be rich in actives. A number with no mark means an inactive call.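 Rule for the calls: active = viability at or below 40%; inactive = viability above 40%.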

assay: H69AR cell viability reduction – human, 86K library, primary screen (AID 598); details: H69AR lung tumor viability, ATP luminescence, 72 h; at 10 µM; active compounds read low;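 note: multidrug resistant small cell line overexpressing MRP-1 efflux transporter; 100% = mean luminescence of untreated control wells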

SMILES	viability
Cc1nc2ccccc2c2oc(C(=O)NCC3CCCO3)cc12 (stereo not given)	82.4%
CCCCOC(=O)Cn1c(=N)n(CCN(CC)CC)c2ccccc21	91.2%
Cc1ccc(-c2noc(CC(c3ccccc3)c3ccccc3)n2)cc1	97.1%
Nc1ccc(-c2nnc(-c3ccc(-c4ccccc4)cc3)o2)cc1	55%
Cc1nnc(SCC(=O)NCc2ccccc2)s1	96.4%
COC(=O)C1C(=O)NCC1c1ccc(C)cc1 (stereo not given)	82.2%
Cc1ccc(C(=O)N2CCCC2)c(F)c1F	87.4%
CCN(CC(=O)NCc1cccs1)c1nnnn1-c1ccccc1	14% (active)
Cc1ccc(NC(=O)Nc2ccc3oc(C)nc3c2)cc1	74.5%
CCC(=O)Nc1nc2ccccc2n1Cc1ccccc1C	65.7%
Cc1ccc(C2(C(F)(F)F)N=C3Sc4cc(C)cc(C)c4N3C(=O)N2)cc1 (stereo not given)	101%
CSc1ccc(-c2c(C#N)c(N)nc3c2c(C)nn3-c2ccccc2)cc1	57.5%
Oc1c(C(c2ccccn2)N2CCOCC2)ccc2cccnc12 (stereo not given)	79.3%
O=C(COC(=O)C12CC3CC(CC(C3)C1)C2)NCc1ccco1	83.8%
COc1cc(S(=O)(=O)N(Cc2cccs2)C2CC2)ccc1-n1cnnn1	68%
CCOC(=O)c1ccc(COC(=O)CCc2nc(-c3ccccc3)c(-c3ccccc3)o2)cc1	71.5%
Cc1ccc(OCc2nnc(NC(=O)OCC(C)C)s2)cc1	102%
Nc1c(C(=O)NCc2ccccc2)sc2nc3c(cc12)C(=O)CCC3	65.5%
CC1=CC(=O)C=CC1(C)C(Cl)(Cl)Cl (stereo not given)	105%
CCn1c(/C=C/c2ccc([N+](=O)[O-])o2)nc2ccccc2c1=O	6.55% (active)
O=C(c1cc2sccc2n1Cc1ccc(F)cc1)N1CCc2ccccc21	76%
COc1ccc(-c2nnc(SC(C)C#N)o2)cc1 (stereo not given)	86.7%
CCc1ccc(CNC(=O)C2CCCN(c3nc4ccccc4o3)C2)cc1 (stereo not given)	92.4%
CCCCc1nc2ccccc2c(=O)n1NC(=O)c1c(O)c2cccc3c2n(c1=O)CC3	70.7%
CC(C)OC(=O)c1c(NC(=O)c2ccco2)sc2c1CCCC2	109%

SMILES	viability
O=C(Nc1ccccc1N1CCN(C(=O)c2ccccc2)CC1)c1ccc2c(c1)OCO2	81.8%
Cc1cccc(Cn2c(N3CCN(c4ccccc4)CC3)nc3c2c(=O)n(C)c(=O)n3C)c1	72.4%
Cc1cc(NC(=O)CSc2nnc(-c3ccc(Cl)s3)o2)no1	96.5%
CCCNC(=O)c1ccc(Cl)c(Cl)c1	96%
CC1CCCC(C)N1CCCNC(=O)c1cc2c(=O)n(C)c3ccccc3c2n1C (stereo not given)	69.1%
CC(C)(C)c1cc(=O)n2c(nc3ccccc32)[nH]1	75.5%
CCOc1ccc(CN(Cc2ccco2)S(=O)(=O)c2ccc(-n3cnnn3)c(OC)c2)cc1	66.6%
COC(=O)c1oc2ccc(Br)cc2c1NC(C)=O	95%
Cc1ccc(C)c(NC2=NCC(=O)N2c2ccc3c(c2)OCCO3)c1	100%
CCOc1cccc(-n2nnnc2-c2ccc(OC)cc2)c1	15.2% (active)
Cc1ccccc1-n1nc(C)c2cc(C(=O)NC3CC3)sc21	66.4%
Cc1ccnc(N2CCC(C(=O)NC3CCCCCC3)CC2)n1	77.9%
COc1ccccc1NC(=O)CSc1nnc(C)n1CC1CCCO1 (stereo not given)	113%
COc1ccccc1N1CCN(C(=O)c2cc3c(-c4ccc(Cl)cc4)nn(C)c3s2)CC1	79.4%
CCOc1ccc(Cn2nnc(C(=O)Nc3ccc(OC)cc3OC)c2N)cc1	76.9%
N#CCSc1nc2c(c(=O)n1Cc1ccccc1)C1(CCCC1)Cc1ccccc1-2	80.7%
COc1ccc2nc(SCC(=O)Nc3c(C)cc(C)cc3C)[nH]c2c1	71.7%
Cn1c(=O)n(C)c2cc(S(=O)(=O)N3CCCc4ccccc43)ccc21	21.1% (active)
O=C(CCN1CCc2ccccc2C(O)(c2ccccc2)C1)c1ccc2c(c1)OCCO2 (stereo not given)	-0.08% (active)
O=C(Cc1ccc(-n2c(=O)[nH]c3ccccc3c2=O)cc1)N1CCN(c2cccc(Cl)c2)CC1	89.4%
COc1ccc(Nc2ncc(C(=O)N3CCN(c4ccccc4OC)CC3)c3ccccc23)cc1	80.8%
CCOC(=O)c1c(NC(=O)CCl)sc(C(=O)N(CC)CC)c1C	2.11% (active)
COc1ccc(-c2cc(C(F)(F)F)nc(S(C)(=O)=O)n2)cc1OC	1.78% (active)
COC(=O)c1ccccc1NC(=O)CSc1nnnn1C	95.3%
CCCCNC(=O)C1CCCN(S(=O)(=O)c2ccc(S(=O)(=O)NCC(C)C)cc2)C1 (stereo not given)	90.8%

SMILES	viability
CCOC(=O)c1cc2c(ccn2C)n1CC(=O)N1CCC(C)CC1	88.5%
COc1ccc(NC(=O)C(CC(C)C)NS(=O)(=O)c2ccc3c(c2)CCN3C(C)=O)cc1OC (stereo not given)	90.6%
Cc1ccc(Cc2c(C)nc3nc(SCC(=O)NCCN4CCOCC4)nn3c2C)cc1	93.9%
CCOc1c(Br)cc(/C=C2\C(=O)N(CCC#N)N=C2C)cc1OC	26.2% (active)
CC(C)(C)c1ccc(C(=O)NCC(=O)OCN2C(=O)c3ccccc3C2=O)cc1	104%
COC(=O)CNS(=O)(=O)c1ccc(OC)cc1	91.5%
Cc1cnc(NC(=O)CSc2nnc(C)s2)s1	81.4%
O=C(Cc1ccccc1)Nc1c(C(=O)N2CCCCCC2)cnn1-c1ccccc1	96.5%
CCOc1ccc2nc(NC(=O)CSc3nc4c(c(=O)n(C)c(=O)n4C)n3CC)sc2c1	14.9% (active)
COc1ccc(S(=O)(=O)N2CCC(C(=O)N3CCc4ccccc4C3)CC2)cc1OC	88.7%
Clc1ccc(Nc2nc(-c3cccs3)cs2)nc1	31.8% (active)
Cc1nnc(SCC(=O)NCc2cccs2)[nH]c1=O	91.8%
COCCn1c(C)cc(C2=NNC(=Nc3ccc(F)cc3)SC2)c1C	88.2%
CCCC(C)C(=O)Nc1ccc(NC(C)=O)cc1 (stereo not given)	103%
COC(=O)Nc1nc2ccc(Sc3ccccc3)cc2[nH]1	17.5% (active)
COc1ccc(C2=NOC(C(=O)NCc3ccco3)C2)cc1OC (stereo not given)	28.7% (active)
CCOC(=O)C1CSC(CC(=O)Nc2ccc(OCC)cc2)C(=O)N1 (stereo not given)	86.6%
O=C(O)[C@@H]1CCCN1c1ncnc2sc3c(c12)CCC3	86.5%
CC(C)CCNC(=O)Cn1c(=O)oc2cc(S(=O)(=O)N3CC(C)CC(C)C3)ccc21 (stereo not given)	40.8%
Cc1cccc(NC(=O)c2sc3nc4c(c(-c5ccco5)c3c2N)CCC4)c1	78.6%
COc1ccccc1C(=O)n1nc(-c2ccccc2)nc1N	90.3%
Cc1ccc(-c2nc3c(cnn3-c3ccccc3)c(=O)o2)cc1	79.6%
CCOC(=O)c1cnn(Cc2ccccc2Cl)c1N	96.2%
COC(=O)c1nc2ccccc2s1	86.8%
CCC(C)NC(=O)c1ccccc1NC(=O)c1ccccc1N(C)S(C)(=O)=O (stereo not given)	108%

SMILES	viability
Cn1c(=O)c2c(nc(N3CCCCCC3)n2CC(=O)c2ccc(Br)cc2)n(C)c1=O	46.8%
c1ccc(Nc2n[nH]nc2-c2ccccc2)cc1	94.2%
O=C1C2N=NN(CC(=O)N3N=C(c4cccc5ccccc45)CC3c3ccccc3)C2C(=O)N1c1ccccc1 (stereo not given)	70.5%
OC(COc1ccccc1)Cn1cc(Br)cn1 (stereo not given)	109%
CC1=NN(c2cccc(Cl)c2)C(=O)C12CC(C)=C(C)CS2 (stereo not given)	26.9% (active)
Cc1cc(C)cc(N(CC(=O)NCC2CCCO2)S(=O)(=O)c2c(C)noc2C)c1 (stereo not given)	92.5%
Cc1ccc(CCN2CC(C(=O)O)CC2=O)cc1 (stereo not given)	91.7%
CC(N=Cc1nc(-c2ccccc2)oc1O)c1ccccc1 (stereo not given)	94.3%
CCc1c(C)sc(NC(=O)c2cccs2)c1C(N)=O	99.7%
CC1(C)Cc2c(C#N)c(SCc3nc4ccccc4[nH]3)nc(N3CCOCC3)c2CO1	37.1% (active)
Cc1ccc(-n2c(SCC(=O)NCc3ccc4c(c3)OCO4)nnc2-c2cccnc2)c(C)c1	35.1% (active)
COc1ccc(C(=O)n2nc(-c3ccc(Cl)cc3)nc2N)cc1OC	83.9%
c1ccc2c(NCC3CCCO3)nc(-c3ccncc3)nc2c1 (stereo not given)	35.5% (active)
CCNS(=O)(=O)c1ccc(NC(=O)Nc2cccc(C(F)(F)F)c2)cc1	9.94% (active)
CC(=O)Nc1nonc1-c1nc2ccccc2n1Cc1ccccn1	84.4%
N#Cc1c(NC(=O)CSc2nc3ccccc3c(=O)n2Cc2ccco2)sc2c1CCCC2	3.86% (active)
CCn1cc(C(=O)NCC2CCCO2)c(=O)c2cc(S(=O)(=O)N3CCCCC3)ccc21 (stereo not given)	87.7%
COn1c(=O)c(=O)n(OC)c2ccccc21	97.1%
CC(=O)Nc1ccc(NC(=O)c2sc3nc4c(c(-c5ccc(C)cc5)c3c2N)CCC4)cc1	30.2% (active)
Cc1cccc(NC(=O)CSc2nnc(-c3ccco3)o2)c1	96.2%
CCOc1ccc(NC(=O)CN2CCN(CC(=O)Nc3ccc(OC)cc3)CC2)cc1	56.5%
CC(=O)c1cccc(NC(=O)N2CCCC2C(=O)NCCc2ccccc2)c1 (stereo not given)	91.7%
COCc1nc2ccccc2n1Cc1ccccc1Br	98.2%
Cc1ccc(-n2cc3ccc([N+](=O)[O-])cc3n2)cc1	76.8%
c1ccc(-n2nc3ccccc3n2)cc1	96%
